Consider eight compounds from PubChem BioAssay (NCATS).

The target in assay [1] is Transient receptor potential cation channel subfamily V member 1 (Homo sapiens) (UniProt Q8NER1). The experiment in a line: HTS Assay for Compounds that Act as Enhancers of the Vanilloid Receptor 1 (AID 488979). Also: 0% is about no effect. In short, it runs like this:
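Calcium influx kinetics via Fluo-8 (480/520 nm) in TRPV1-expressing cells, 2000/well cultured overnight at 35.5C. Compound-alone read 3 min (agonist phase), followed by EC20 capsaicin challenge for 2 min (enhancer phase).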

For assay [2], the target named is Thyrotropin receptor (Homo sapiens) (UniProt P16473). Description: qHTS Assay for Antagonists of the Thyroid Stimulating Hormone Receptor (AID 488980). Also: series mostly up to about 58 µM; 0% is about no effect. In a few lines:
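TSHR-HEK293 cells; 70 uM RO 20-1724 PDE inhibitor; compound + EC80 TSH (4 nM final); anti-cAMP cryptate antibody/cAMP-d2 in lysis buffer, 30 min RT; HTRF 665/620 nm read.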

Assay [3] has as its target D(1A) dopamine receptor (Homo sapiens) (UniProt P21728). The experiment in a line: HTS Assay for Allosteric Agonists of the Human D1 Dopamine Receptor: Primary Screen for Agonists (AID 488981). Also: 0% is about no effect. In short, it runs like this:
(§1)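 Calcium flux in an inducible, force-coupled HEK293 Trex D1 line (overnight at 30 C): agonist mode is the 180 s kinetic read after compound; potentiator mode is the following 180 s read after dopamine at EC20.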

Assay [4] has the same target. Description: HTS Assay for Allosteric Agonists of the Human D1 Dopamine Receptor: Primary Screen for Potentiators (AID 488982). Also: 0% is about no effect. In short, it runs like this:
as §1

Assay [5] shares this target. The experiment in a line: HTS Assay for Allosteric Agonists of the Human D1 Dopamine Receptor: Primary Screen for Antagonists (AID 488983).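 Also: calcium flux response to an EC80 dopamine challenge measured with no-wash dye; % is scaled to controls: 0 for no effect and ±100 for the full control effect; nearly all actives have a fitted effect of over 65% in size.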 In short, it runs like this:
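Screening of inducible HEK293 T-REx D1 cells: compound first, EC80 dopamine 180 s later, each phase read kinetically for calcium over 180 s.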

Assay [6] is described as follows: Validation screen for small molecules that induce genotoxicity in human embryonic kidney (HEK293T) cells expressing luciferase-tagged ELG1 (AID 493106). Also: 0% is about no effect. In short, it runs like this:
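Reporter-gene quantitative HTS in HEK293T cells carrying luciferase-tagged ELG1, whose level climbs under genotoxic stress. Compound exposure lasts 16 hr at 37 °C before luciferase detection.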

The target of assay [7] is ATPase family AAA domain-containing protein 5 (Homo sapiens) (UniProt Q96QE3). The experiment in a line: Validation screen for small molecules that inhibit ELG1-dependent DNA repair in human embryonic kidney (HEK293T) cells expressing luciferase-tagged ELG1 (AID 493107).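 Also: cells co-treated with the DNA-damaging agent 5-fluorouridine alongside compound; series mostly up to about 46 µM; % is scaled to controls: 0 for no effect and ±100 for the full control effect; inhibitors lower the ELG1-luciferase luminescence signal; nearly all actives have a fitted effect of over 70% in size.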 In short, it runs like this: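 Quantitative HTS in HEK293T cells carrying luciferase-tagged ELG1, stimulated with 5-fluorouridine alongside compound for 16 hr. Loss of luciferase signal marks inhibition of ELG1 response.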

Assay [8] deals with Thyrotropin-releasing hormone receptor (Homo sapiens) (UniProt P34981). The experiment in a line: qHTS for Small Molecule Agonists and Allosteric Enhancers of Human TRH Receptor: Validation Screen for Agonists (AID 493127;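 active = calcium activation more than 3 SD above the typical response in the agonist read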;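 also: intracellular calcium rise by fluo-8 fluorescence before TRH EC20 addition; 0% is about no effect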). The conditions noted are these: TRH receptor agonist cell assay; at 2 µM; stronger effect = higher value. In a few lines: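 Gq-coupled calcium mobilization in TRHR cells after compound addition, monitored kinetically with fluo-8 dye on an FDSS reader.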

A short description of assay [9]: Nrf2 qHTS screen for inhibitors: Validation (AID 493153; active = well fitted inhibition curve with a large enough effect in the main read-out, with a control signal flat, not every such curve was filed as active). The conditions noted are these: Potency: luciferase luminescence; viability change: measured here: cytotoxicity max response. In short, it runs like this:
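Dose-response validation uses reporter A549 cells with firefly luciferase under an antioxidant response element. Compounds stay on cells 18-24 h at 37°C, and luminescence indicates Nrf2-driven transcription.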

A short description of assay [10]: qHTS for Inhibitors of Cell Surface uPA Generation: Validation Assay (AID 493164).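 Also: RAW 264.7 macrophage cells exposed to compound for 18 h; 0% is about no effect.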 In short, it runs like this: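 RAW 264.7, 4000 cells/well, o/n plating; cpd 7-pt 1:5 dilution 2.45 nM–38.3 uM final; 18 h, 37 C/5% CO2; ATP-Lite, 5 s luminescence exposure.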
The nature of assay [11]: Validation screen for small molecules that induce DNA re-replication in SW480 colon adenocarcinoma cells (AID 504364). Also: 0% is about no effect. In short, it runs like this: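 Cells are treated 48 hr with test compound, stained 40 min with Hoechst at 37 C, and scanned for nuclear fluorescence; compounds inducing re-replication increase nuclei with elevated intensity.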
The target in assay [12] is Peptidyl-prolyl cis-trans isomerase NIMA-interacting 1 (Homo sapiens) (UniProt Q13526). Description: qHTS Validation Assay to Find Inhibitors of Pin1 (AID 504536; active = well fitted inhibition curve with a large enough effect in the polarisation, with a control signal flat, not every such curve was filed as active; the % refers to the polarisation;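 also: 0% = full Pin1 enzyme wells and -100% = no-enzyme wells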). In a few lines:
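Fluorescence polarization competition: compounds (titration) displace HiFluor-488-labeled Pin1-1b peptide from Pin1 (0.3 uM final) in pH 7.5 HEPES buffer with DTT, 10 min at room temperature; %Activity normalized to no-enzyme wells, curves fitted.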
Background: qHTS replaces the single test concentration by a dilution series.

Assay [13] has as its target Ubiquitin carboxyl-terminal hydrolase 1 (Homo sapiens) (UniProt O94782). Description: Inhibitors of USP1/UAF1: Pilot qHTS (AID 504865). Also: nearly all actives have a fitted effect of over 35% in size. Also: potency is read from the fitted curve at half-maximal effect. In a few lines: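 1nM USP1/UAF1 + cpd, 15 min RT; start w/ Ub-Rho 150nM final; kinetic FL 480/540 nm, 6 reads q60 s. Buffer 50mM HEPES pH 7.8, 0.5mM EDTA, 1mM TCEP, 0.01% Tween-20, 0.1 mg/ml BSA.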
Assay [14] in a line: qHTS for Inhibitors of ATXN expression: Validation (AID 588378). Also: series mostly up to about 57 µM; % is scaled to controls: 0 for no effect and ±100 for the full control effect; nearly all actives have a fitted effect of over 75% in size. In a few lines: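 Cells: HEK293-ATXN2-FFLuc, phenol-red free DMEM, 2 h attachment. Compound pin-transfer, 24 h, 37 degrees C, 5% CO2. CellTiter-Fluor 30 min, Ex405/Em525; Bright-Glo 5 min, luminescence 2 s exposure.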
The target of assay [15] is Galactokinase (Homo sapiens) (UniProt P51570). Description: qHTS Validation Assay for Inhibitors of Human Galactokinase (GALK) (AID 493189). Also: 0% is about no effect. In short, it runs like this:
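Luminescence from leftover ATP (Kinase-Glo Plus, 10 min) served as read-out after a 1 h room-temperature reaction of 5 nM GALK, 100 uM galactose and 35 uM ATP at pH8.0.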

Assay [16] concerns the target phosphoglycerate mutase (Leishmania major) (UniProt Q4Q090). The experiment in a line: qHTS Validation Assay to Find Inhibitors of Phosphoglycerate Mutase (AID 504548). Also: series mostly up to about 58 µM; % is scaled to controls: 0 for no effect and ±100 for the full control effect. Particulars: Potency: inhibition qHTS. In a few lines: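 Lm PGAM at 1.25 nM final with substrate in 100 mM TEA pH 7.6, 5 mM MgCl2, 0.01% Tween-20; 45 min at room temperature. Kinase-GloPlus added, 10 min, end-point luminescence read.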

The target of assay [17] is Phosphoglycerate kinase, glycosomal (Trypanosoma brucei brucei) (UniProt P07378). The experiment in a line: qHTS Validation Assay to Find Inhibitors of Phosphoglycerate Kinase (AID 504547).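 Also: control wells lack PGK and mark full inhibition.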 In short, it runs like this: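 Inhibition of the enzyme is judged by a Kinase-Glo Plus luminescent signal following a one-hour incubation at room temperature. Because 1,3-BPG is unstable, it is made in situ by GAPDH at 100nM final; no-PGK wells define the baseline.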

The nature of assay [18]: qHTS for Inhibitors of ATXN expression: Validation of Cytotoxic Assay (AID 588349).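 Also: cells exposed to compound for 72 hr; % is scaled to controls: 0 for no effect and ±100 for the full control effect.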 In short, it runs like this:
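HEK293, compound dose series, 72 hr / 37 degrees C; viability via CellTiter Glo (intracellular ATP).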

Results filed as inconclusive are left out. The source made the active and inactive calls. Unless noted, calls follow the shape of the dose curve; as a rule, active = well fitted curve in the direction sought with a large enough effect; inconclusive = small, poorly fitted or top-dose-only effect, or another doubt; inactive = no such curve, though single readings can be large; an effect the other way counts as inactive or inconclusive.

Sequence of Phosphoglycerate kinase, glycosomal (Trypanosoma brucei brucei) (P07378 whole entry, looked up): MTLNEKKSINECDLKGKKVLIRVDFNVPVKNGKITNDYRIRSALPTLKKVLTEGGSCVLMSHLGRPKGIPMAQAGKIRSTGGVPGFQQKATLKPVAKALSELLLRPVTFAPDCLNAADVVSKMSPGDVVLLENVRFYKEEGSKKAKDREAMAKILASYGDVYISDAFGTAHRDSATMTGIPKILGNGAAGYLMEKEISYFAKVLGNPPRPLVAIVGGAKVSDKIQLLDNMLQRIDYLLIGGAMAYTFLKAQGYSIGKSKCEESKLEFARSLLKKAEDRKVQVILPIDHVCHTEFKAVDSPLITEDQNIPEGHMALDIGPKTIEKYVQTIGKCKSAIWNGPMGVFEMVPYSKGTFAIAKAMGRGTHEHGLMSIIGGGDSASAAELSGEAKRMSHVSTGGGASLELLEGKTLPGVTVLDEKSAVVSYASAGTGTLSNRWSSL
Sequence of D(1A) dopamine receptor (Homo sapiens) (P21728 whole entry, looked up): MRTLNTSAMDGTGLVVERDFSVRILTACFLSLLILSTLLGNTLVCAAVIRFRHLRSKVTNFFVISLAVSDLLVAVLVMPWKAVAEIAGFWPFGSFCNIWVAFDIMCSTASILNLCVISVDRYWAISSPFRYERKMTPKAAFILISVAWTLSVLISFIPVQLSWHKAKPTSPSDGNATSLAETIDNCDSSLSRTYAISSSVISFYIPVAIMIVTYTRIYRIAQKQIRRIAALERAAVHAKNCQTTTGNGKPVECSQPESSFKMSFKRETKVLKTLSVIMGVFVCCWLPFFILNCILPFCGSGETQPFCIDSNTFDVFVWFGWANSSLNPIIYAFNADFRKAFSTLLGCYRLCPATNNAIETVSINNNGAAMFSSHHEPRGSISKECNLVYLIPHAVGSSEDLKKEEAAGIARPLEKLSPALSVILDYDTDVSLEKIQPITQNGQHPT
Sequence of Ubiquitin carboxyl-terminal hydrolase 1 (Homo sapiens) (O94782 whole entry, looked up): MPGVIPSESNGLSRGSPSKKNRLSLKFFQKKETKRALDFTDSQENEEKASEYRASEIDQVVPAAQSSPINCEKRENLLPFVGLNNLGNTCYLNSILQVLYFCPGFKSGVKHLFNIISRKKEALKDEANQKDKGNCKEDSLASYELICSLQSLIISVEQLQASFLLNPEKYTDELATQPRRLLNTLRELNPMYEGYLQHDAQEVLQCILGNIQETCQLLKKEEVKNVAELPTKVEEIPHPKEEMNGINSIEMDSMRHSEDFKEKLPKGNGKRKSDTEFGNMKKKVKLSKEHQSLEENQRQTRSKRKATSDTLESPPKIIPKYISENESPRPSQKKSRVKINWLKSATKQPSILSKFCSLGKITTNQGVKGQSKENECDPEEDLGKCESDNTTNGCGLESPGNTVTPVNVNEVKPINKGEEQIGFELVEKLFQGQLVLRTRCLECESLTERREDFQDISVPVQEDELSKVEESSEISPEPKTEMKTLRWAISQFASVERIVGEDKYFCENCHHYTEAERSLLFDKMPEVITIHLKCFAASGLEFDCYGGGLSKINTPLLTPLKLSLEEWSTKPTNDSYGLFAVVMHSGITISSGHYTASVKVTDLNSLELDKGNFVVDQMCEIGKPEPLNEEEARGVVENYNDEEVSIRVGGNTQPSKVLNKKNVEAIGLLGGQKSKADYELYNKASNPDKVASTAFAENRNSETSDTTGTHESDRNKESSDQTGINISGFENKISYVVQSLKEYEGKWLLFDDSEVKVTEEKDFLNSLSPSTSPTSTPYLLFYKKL
Sequence of Thyrotropin-releasing hormone receptor (Homo sapiens) (P34981 whole entry, looked up): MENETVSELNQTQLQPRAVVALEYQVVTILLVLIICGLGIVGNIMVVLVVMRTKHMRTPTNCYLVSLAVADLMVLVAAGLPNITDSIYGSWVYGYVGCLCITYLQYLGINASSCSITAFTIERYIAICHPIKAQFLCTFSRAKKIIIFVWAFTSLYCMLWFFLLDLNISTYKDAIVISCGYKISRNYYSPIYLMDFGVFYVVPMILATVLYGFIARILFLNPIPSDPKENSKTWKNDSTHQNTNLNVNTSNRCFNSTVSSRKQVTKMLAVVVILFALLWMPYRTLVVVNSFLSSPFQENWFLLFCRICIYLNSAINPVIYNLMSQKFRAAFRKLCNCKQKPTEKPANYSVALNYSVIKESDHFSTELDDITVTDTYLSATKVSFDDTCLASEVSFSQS
Sequence of Galactokinase (Homo sapiens) (P51570 whole entry, looked up): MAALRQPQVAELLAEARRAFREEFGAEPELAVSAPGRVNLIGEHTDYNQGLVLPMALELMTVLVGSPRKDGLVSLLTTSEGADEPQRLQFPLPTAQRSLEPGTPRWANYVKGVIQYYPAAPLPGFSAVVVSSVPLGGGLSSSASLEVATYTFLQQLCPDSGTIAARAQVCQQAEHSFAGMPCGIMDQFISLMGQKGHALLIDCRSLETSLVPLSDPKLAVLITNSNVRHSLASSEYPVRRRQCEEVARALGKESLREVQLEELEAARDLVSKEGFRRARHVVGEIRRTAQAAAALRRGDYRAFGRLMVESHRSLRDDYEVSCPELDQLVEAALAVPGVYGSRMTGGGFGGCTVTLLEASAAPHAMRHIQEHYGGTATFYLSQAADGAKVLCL
Sequence of ATPase family AAA domain-containing protein 5 (Homo sapiens) (Q96QE3 whole entry, looked up, the tested form may be a part): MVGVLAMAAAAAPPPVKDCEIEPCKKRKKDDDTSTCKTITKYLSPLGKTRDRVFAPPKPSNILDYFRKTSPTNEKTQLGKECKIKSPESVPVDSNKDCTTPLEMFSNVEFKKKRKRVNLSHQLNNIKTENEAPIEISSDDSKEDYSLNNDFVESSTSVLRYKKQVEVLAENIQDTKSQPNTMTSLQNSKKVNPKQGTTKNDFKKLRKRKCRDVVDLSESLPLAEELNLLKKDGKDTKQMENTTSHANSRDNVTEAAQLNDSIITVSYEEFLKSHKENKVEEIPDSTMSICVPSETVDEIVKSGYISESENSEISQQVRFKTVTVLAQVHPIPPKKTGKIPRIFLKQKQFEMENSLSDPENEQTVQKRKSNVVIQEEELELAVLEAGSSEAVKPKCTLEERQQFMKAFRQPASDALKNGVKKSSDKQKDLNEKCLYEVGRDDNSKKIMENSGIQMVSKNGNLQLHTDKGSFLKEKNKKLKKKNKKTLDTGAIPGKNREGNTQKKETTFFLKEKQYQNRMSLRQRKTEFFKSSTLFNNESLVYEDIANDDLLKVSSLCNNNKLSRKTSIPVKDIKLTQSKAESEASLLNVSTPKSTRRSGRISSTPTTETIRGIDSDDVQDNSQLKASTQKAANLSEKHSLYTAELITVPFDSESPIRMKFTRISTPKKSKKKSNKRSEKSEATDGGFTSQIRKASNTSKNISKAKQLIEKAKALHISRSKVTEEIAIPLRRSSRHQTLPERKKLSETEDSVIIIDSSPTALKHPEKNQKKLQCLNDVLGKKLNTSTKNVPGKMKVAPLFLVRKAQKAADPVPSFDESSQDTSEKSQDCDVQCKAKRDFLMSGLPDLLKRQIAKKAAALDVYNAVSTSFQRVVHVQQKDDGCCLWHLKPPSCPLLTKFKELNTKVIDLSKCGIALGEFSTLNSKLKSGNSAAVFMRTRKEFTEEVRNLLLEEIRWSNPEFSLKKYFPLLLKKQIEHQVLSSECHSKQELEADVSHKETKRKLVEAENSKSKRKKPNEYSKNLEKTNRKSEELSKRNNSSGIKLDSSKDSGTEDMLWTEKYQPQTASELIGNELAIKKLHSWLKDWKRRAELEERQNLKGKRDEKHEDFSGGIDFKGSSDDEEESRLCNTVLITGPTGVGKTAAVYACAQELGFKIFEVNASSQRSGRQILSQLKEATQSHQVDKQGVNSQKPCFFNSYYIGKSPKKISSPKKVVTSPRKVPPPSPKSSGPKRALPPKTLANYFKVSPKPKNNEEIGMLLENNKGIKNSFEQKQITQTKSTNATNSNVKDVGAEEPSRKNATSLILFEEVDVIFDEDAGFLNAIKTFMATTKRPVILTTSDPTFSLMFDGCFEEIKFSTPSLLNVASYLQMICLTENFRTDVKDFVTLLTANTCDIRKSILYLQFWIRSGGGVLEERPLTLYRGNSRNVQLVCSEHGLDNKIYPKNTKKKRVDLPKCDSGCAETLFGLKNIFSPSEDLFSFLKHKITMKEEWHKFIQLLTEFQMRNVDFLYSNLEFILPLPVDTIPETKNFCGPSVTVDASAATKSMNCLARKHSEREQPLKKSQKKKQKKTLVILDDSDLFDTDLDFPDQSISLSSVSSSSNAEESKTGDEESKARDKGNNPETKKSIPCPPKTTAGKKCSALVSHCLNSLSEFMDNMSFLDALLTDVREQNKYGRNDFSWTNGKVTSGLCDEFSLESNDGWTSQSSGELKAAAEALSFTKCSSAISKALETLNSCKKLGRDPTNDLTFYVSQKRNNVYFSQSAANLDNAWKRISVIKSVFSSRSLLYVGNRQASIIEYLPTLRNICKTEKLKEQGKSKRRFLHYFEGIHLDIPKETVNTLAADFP
Sequence of Peptidyl-prolyl cis-trans isomerase NIMA-interacting 1 (Homo sapiens) (Q13526 whole entry, looked up): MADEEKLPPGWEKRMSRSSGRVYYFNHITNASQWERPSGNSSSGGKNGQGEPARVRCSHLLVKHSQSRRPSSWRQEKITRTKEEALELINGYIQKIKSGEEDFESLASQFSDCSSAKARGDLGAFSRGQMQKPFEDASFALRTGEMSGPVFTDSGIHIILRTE
Sequence of phosphoglycerate mutase (Leishmania major) (Q4Q090 1-553): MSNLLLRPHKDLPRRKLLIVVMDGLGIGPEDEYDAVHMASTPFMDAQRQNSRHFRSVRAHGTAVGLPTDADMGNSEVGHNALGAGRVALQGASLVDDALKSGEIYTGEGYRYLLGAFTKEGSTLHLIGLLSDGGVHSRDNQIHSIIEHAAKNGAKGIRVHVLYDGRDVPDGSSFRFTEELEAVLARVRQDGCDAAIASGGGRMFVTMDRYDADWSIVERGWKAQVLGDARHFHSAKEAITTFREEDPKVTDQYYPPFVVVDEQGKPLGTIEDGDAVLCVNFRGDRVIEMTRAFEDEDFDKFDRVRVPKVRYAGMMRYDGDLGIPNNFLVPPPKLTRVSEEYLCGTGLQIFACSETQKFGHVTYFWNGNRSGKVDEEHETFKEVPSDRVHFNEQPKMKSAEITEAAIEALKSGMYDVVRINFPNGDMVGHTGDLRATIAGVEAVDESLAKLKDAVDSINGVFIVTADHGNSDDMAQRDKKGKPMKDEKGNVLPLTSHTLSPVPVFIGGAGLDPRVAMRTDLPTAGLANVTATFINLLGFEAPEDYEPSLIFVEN

For the compound `O=C(O)[C@H]1NCCC[C@H]1C(=O)O`, the result in assay [1], in assay [2] and in assay [10] was inactive. For the same compound, the Potency entry in [3], in [4], in [5], in assay [6], in assay [7] and in [9] was “inactive” throughout. Besides, the Potency result in [11], in assay [12], in [13] and in assay [14] was “inactive” in each case. The activation in [8] was -0.188% (inactive). In assay [9], the viability change is 11%.

Regarding `N[C@@H](Cc1ccc(O)c(I)c1)C(=O)O`, the result in [1], in assay [2] and in [10] was inactive. The Potency entry in assay [3], in [4], in assay [5], in [6], in assay [7] and in assay [9] was “inactive” throughout. Besides, the Potency entry in assay [15], in assay [12], in assay [16], in assay [13] and in assay [14] was “inactive” each time. The activation in [8] was 1.19% (inactive). For the same compound, the viability change in assay [9] is -2.22%.

Turning to `O=c1[nH]c2ccccc2c2ccccc12`, the result in assay [1], in [2] and in [10] was inactive. Moreover, the Potency result in assay [3], in [4], in assay [5], in assay [6], in [7] and in assay [15] was “inactive” in each case. The Potency entry in assay [11], in [12], in assay [17], in assay [16], in assay [13] and in assay [18] was “inactive” throughout. Also, the Potency entry in assay [14] was “inactive”. Moreover, in [8], the activation is -4.5% (inactive).

As to `Cc1cccc(C)c1OCC(N)C(C)C` (configuration not stated), the outcome in [1] and in assay [2] was inactive. In addition, the Potency result in [3], in [4], in [5], in [6], in [7] and in assay [9] was “inactive” in each case. Also, the Potency result in assay [15], in [11], in [12], in assay [16], in assay [13] and in assay [18] was “inactive” each time. For the same compound, the Potency entry in [14] was “inactive”. In addition, in assay [8], the activation was 1.56% (inactive). Moreover, the viability change in assay [9] was 4.6%.

Take `C/C(=C\c1ccc(C(=O)O)cc1)c1ccc2c(c1)C(C)(C)CCC2(C)C`: the result in assay [1], in [2] and in assay [10] was inactive. The Potency entry in [3], in [4], in assay [5], in assay [6], in assay [7] and in assay [15] was “inactive” in each case. In addition, the Potency entry in assay [17], in [16] and in [14] was “inactive” each time. The activation in assay [8] was -6% (inactive). In [13], the Potency was 31.6 µM (active).

With `N=C(N)c1ccc(N)cc1`, the outcome in assay [1], in assay [2] and in assay [10] was inactive. Moreover, the Potency result in [3], in [4], in assay [5], in assay [6], in assay [7] and in [9] was “inactive” each time. The Potency entry in assay [11], in [12], in assay [16], in assay [13], in [18] and in [14] was “inactive” in each case. Besides, in assay [8], the activation is -2.75% (inactive). Further, in [9], the viability change came out at 3.63%.

Consider `CC[C@H](NC(=O)c1c(C)c(-c2ccccc2)nc2ccccc12)c1ccccc1`, for which the outcome in assay [1] and in assay [2] was inactive. Also, the Potency result in assay [3], in assay [4], in assay [5], in assay [6], in [7] and in [15] was “inactive” throughout. Further, the Potency result in assay [17], in assay [13] and in assay [18] was “inactive” each time. The activation in assay [8] is -8.62% (inactive).

`CCCCCCN(CCCCCC)C(=O)Cc1c(-c2ccc(F)cc2)[nH]c2ccccc12`: the result in [1], in [2] and in assay [10] was inactive. Further, the Potency result in assay [3], in assay [4], in assay [5], in assay [6], in assay [7] and in assay [12] was “inactive” throughout. The Potency result in [17], in assay [16], in assay [18] and in assay [14] was “inactive” in each case. The activation in assay [8] is -4% (inactive).
